{"source": "ChEMBL document CHEMBL4513216", "about": "“Probing the Open Global Health Chemical Diversity Library for Multistage-Active Starting Points for Next-Generation Antimalarials” (ACS Infect Dis, 2020)", "note": "Among all 69,000 compounds or so, about 8,600 (12%) showed an effect of 50% or more. For the sample, strong results were picked, then their nearest neighbours and some compounds at random.", "data": [{"system": "Plasmodium berghei", "experiment": "Screen against P. berghei liver stage (PbLuc), transformed with Luciferase, at 10uM", "format": "functional, HepG2", "conditions": "tested at 10 uM", "units": {"INHIBITION": "%"}, "values": [{"compound": "CCN(Cc1ccc2c(c1)OCO2)Cc1nc2c(cnn2C)c(=O)[nH]1", "INHIBITION": -6.14}, {"compound": "COCC1c2nnn(C)c2CCN1C(=O)Cc1ccc2c(c1)OCO2", "note": "(stereo unspecified)", "INHIBITION": -10.5}, {"compound": "CC(C)c1noc(CNC2CCCN(Cc3noc(C4CC4)n3)C2)n1", "note": "(stereo unspecified)", "INHIBITION": -42.1}, {"compound": "O=C(O)c1cccnc1CN1CCCCC1CCc1cccc(O)c1", "note": "(stereo unspecified)", "INHIBITION": 41.2}, {"compound": "CNC(=O)c1ccc(C2CN(C(=O)c3scnc3C)CCO2)nc1", "note": "(stereo unspecified)", "INHIBITION": -5.71}, {"compound": "Cc1ccc(CN2CCN(C3CSCCSC3)CC2CCO)o1", "note": "(stereo unspecified)", "INHIBITION": 50.9}, {"compound": "CC(=O)Nc1ccc(CN(C)Cc2snnc2C)cc1", "INHIBITION": 34.6}, {"compound": "Cc1cc(C)nc(N2CC=C[C@@H]2C(=O)NCc2ccc3c(c2)OCO3)n1", "INHIBITION": 4.41}, {"compound": "Cc1cnn(CC2CCCN2C(=O)CCc2c(C)noc2C)c1", "note": "(stereo unspecified)", "INHIBITION": 17.3}, {"compound": "CSc1ccc(C(=O)N2CCOCC2c2c(C)nn(C)c2C)o1", "note": "(stereo unspecified)", "INHIBITION": 23.4}, {"compound": "Cc1nc2ccccn2c1CN1C[C@@H](CN(C)C)[C@@H](CO)C1", "INHIBITION": 45.3}, {"compound": "COC1CN(CCO)S(=O)(=O)c2ccccc21", "note": "(stereo unspecified)", "INHIBITION": 35.1}, {"compound": "O=C(c1cccs1)N1CCN(CC2CC2)c2ncccc2C1", "INHIBITION": -22.5}, {"compound": "Cc1[nH]nc2ncc(C(=O)N3CCN(CCC(C)C)CC3)cc12", "INHIBITION": 23.7}, {"compound": "CS(=O)(=O)N1Cc2ccccc2C2(CCN(C(=O)c3ccno3)CC2)C1", "INHIBITION": 55.7}, {"compound": "Cn1cc(CN2CCC3(CC2)CCN(C(=O)c2cscn2)C3)cn1", "INHIBITION": 38.5}, {"compound": "CNC(=O)C1Cn2ccnc2C2(CCN(Cc3cccc(C)n3)CC2)O1", "note": "(stereo unspecified)", "INHIBITION": 29.6}, {"compound": "O=C(c1cccc(Cn2ccnc2)c1)N1CCCC(n2ccnc2)C1", "note": "(stereo unspecified)", "INHIBITION": 22.3}, {"compound": "Cc1cnn(C2CCCN(C(=O)CCc3c(C)noc3C)C2)c1", "note": "(stereo unspecified)", "INHIBITION": 16.8}, {"compound": "COCCCNC(=O)CN(C)C(=O)c1ccccc1O", "INHIBITION": 20.4}, {"compound": "O=c1c(NCCc2ccc(O)cc2)c(NCc2ccco2)c1=O", "INHIBITION": 45.7}, {"compound": "CC(C)(C)OC(=O)NC(C)(C(N)=O)c1cccc(Cl)c1", "note": "(stereo unspecified)", "INHIBITION": 65.6}, {"compound": "O=C(NCCCn1cccn1)N1CCCC1c1cccs1", "note": "(stereo unspecified)", "INHIBITION": 25.2}, {"compound": "Cn1cnc2cc(NC(=O)c3n[nH]c4c3CCC4)ccc21", "INHIBITION": -136}, {"compound": "Cn1cc(CNC2CCc3c(ccc(=O)n3Cc3cccnc3)C2)cn1", "note": "(stereo unspecified)", "INHIBITION": 55.7}, {"compound": "Cc1ncsc1-c1nnc(C2CCN(Cc3ccccc3Cl)CC2)o1", "INHIBITION": 29.3}, {"compound": "CN(C)C(=O)c1cccc(CN2CCOC(Cn3cncn3)C2)c1", "note": "(stereo unspecified)", "INHIBITION": 41.5}, {"compound": "CC(NC(=O)NCCCO)c1ccc2c(c1)NC(=O)CO2", "note": "(stereo unspecified)", "INHIBITION": -11.4}, {"compound": "CCc1oc(C(=O)N2CC[C@@H]3CC[C@H](C2)N3)cc1CN(CC)CC", "INHIBITION": 29.4}, {"compound": "c1cnc(N2CCOCC3(CCCN(c4nncs4)C3)C2)cn1", "note": "(stereo unspecified)", "INHIBITION": 72}, {"compound": "O=C1CC(c2ccncc2)C2(CCN(C(=O)c3ccc[nH]3)CC2)N1", "note": "(stereo unspecified)", "INHIBITION": 33.5}, {"compound": "CCCc1noc(CN2CCC(NC(=O)c3ccc(C)s3)CC2)n1", "INHIBITION": 25}, {"compound": "Cc1cc(=O)n2ncnc2n1CC(O)c1cc(F)ccc1F", "note": "(stereo unspecified)", "INHIBITION": -4.74}, {"compound": "CS(=O)(=O)N1CCC(NC(=O)COc2ccc(Cl)cc2)CC1", "INHIBITION": -61.4}, {"compound": "CCCN1CCC2(C1)c1ccccc1S(=O)(=O)N2Cc1ccccc1", "note": "(stereo unspecified)", "INHIBITION": 68.4}, {"compound": "CC(C)CNC(=O)c1nnsc1-c1ccccc1", "INHIBITION": 2.69}, {"compound": "COc1ccc(-c2nc3c([nH]2)CCNC3C(=O)O)c2ccc(C)nc12", "note": "(stereo unspecified)", "INHIBITION": 36.6}, {"compound": "Cc1ccccc1N(CC(=O)NCCc1nnc2n1CCC2)S(C)(=O)=O", "INHIBITION": -9.51}, {"compound": "CCc1nnc2n1CCN(Cc1nc3c(F)cccc3[nH]1)C2", "INHIBITION": 58.1}, {"compound": "CC1CCN(CCCNC(=O)Nc2cc3c(cc2Br)OCCO3)CC1", "INHIBITION": 63.3}, {"compound": "CC1CCCN(Cc2csc(-c3ncccn3)n2)CC1", "note": "(stereo unspecified)", "INHIBITION": 80.8}, {"compound": "Cc1noc(Cl)c1CCC(=O)N1CCN(c2ccccc2)CC1", "INHIBITION": 26.5}, {"compound": "Cn1cnc2ccc(NC(=O)CCCn3cccn3)cc2c1=O", "INHIBITION": 2.84}, {"compound": "COc1ccnc(N2CCN(CC(O)CN3CCOCC3)CC2)n1", "note": "(stereo unspecified)", "INHIBITION": 4.52}, {"compound": "CC(C)OCc1nn(C)c2c1CN(Cc1cccs1)CC2", "INHIBITION": 35.8}, {"compound": "COCC(=O)NCc1cc(=O)n2c(n1)CN(CC1CC1)CCC2", "INHIBITION": 26.7}, {"compound": "N#Cc1ccc(C(=O)O)nc1C=Cc1cccc(Cl)c1", "INHIBITION": 10.2}, {"compound": "CN(C(=O)c1cccc2[nH]ncc12)C1CCN(c2ccccn2)CC1", "INHIBITION": 59.7}, {"compound": "N#Cc1cccc(CN2CCCC2Cn2cncn2)c1", "note": "(stereo unspecified)", "INHIBITION": 7.18}, {"compound": "CC(=O)Nc1cc(Br)cnc1OCC(F)(F)F", "INHIBITION": 30.3}, {"compound": "CC(C)C[C@@H](N)C(=O)N(C)Cc1csc(C(C)C)n1", "INHIBITION": -40.5}, {"compound": "CN(C)CCN1C(=O)CO[C@@H]2CN(c3ncc(F)cn3)C[C@H]21", "INHIBITION": 17.2}, {"compound": "CCOCC1c2c(ncn2C(C)C)CCN1C(=O)C1CC1", "note": "(stereo unspecified)", "INHIBITION": 76.4}, {"compound": "Cc1cccc(NC(=O)c2nn(C3CCS(=O)(=O)C3)c3c2CCCC3)n1", "note": "(stereo unspecified)", "INHIBITION": 30.8}, {"compound": "Cn1cc(C2CCCN2C(=O)Cn2c(=O)oc3ccccc32)cn1", "note": "(stereo unspecified)", "INHIBITION": -19.1}, {"compound": "CCN(CC(C)C#N)C(=O)CNc1ccc(C(N)=O)c(C)c1", "note": "(stereo unspecified)", "INHIBITION": 92.5}, {"compound": "N#Cc1cccc(C(=O)NS(=O)(=O)c2ccc(C#N)c(Cl)c2)c1", "INHIBITION": 50.7}, {"compound": "CCN(C)c1ncnc2c1CCN(C(=O)COC)CC2", "INHIBITION": -12.1}, {"compound": "Cc1cc(C(=O)NC(C)Cc2ccc(N(C)C)cc2)n(C)n1", "note": "(stereo unspecified)", "INHIBITION": 44.7}, {"compound": "Cc1ccc(CNC2CCCc3c2cnn3C)s1", "note": "(stereo unspecified)", "INHIBITION": -10.8}, {"compound": "Cc1cc(C(=O)N2CCCC(n3ccnc3C)C2)c(C)s1", "note": "(stereo unspecified)", "INHIBITION": 18.2}, {"compound": "CCc1nc(CN2CCOC(CNc3cccnn3)C2)cs1", "note": "(stereo unspecified)", "INHIBITION": 41.5}, {"compound": "CCC[C@H]1CN(S(=O)(=O)c2ccc(CC)s2)C[C@@H]1N", "INHIBITION": 52.2}, {"compound": "Cc1cccc(CN2CCOC(C)(C(=O)N3CCOCC3)C2)n1", "note": "(stereo unspecified)", "INHIBITION": 59}, {"compound": "CN1CC(c2ccccc2)CC2(CCN(C(=O)c3ccccc3)CC2)C1", "note": "(stereo unspecified)", "INHIBITION": 49.4}, {"compound": "c1ccc(N2CCOC(Cc3cccnc3)C2)cc1", "note": "(stereo unspecified)", "INHIBITION": -33.4}]}]}
